Sampled rows, rich in hits. Any-hit rate of the full collection: about 19%.
HT1080-NT tox: kills 2HG-producing HT-1080-NT fibrosarcoma cells; AID 686970; Potency, µM (top dose mostly 46.1 µM), most hits filed as cytotoxic; hit rate 1.6% among 360,000; HT-1080-NT fibrosarcoma viability, CellTiter-Glo ATP luminescence, 48 h;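 further: NT is the 2HG producing partner of a matched IDH1 knockdown line; nearly all actives have a fitted effect of over 55% in size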
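Toxicity toward the 2HG-producing NT line was scored as %Activity, normalised to DMSO and no-cell wells, from CellTiter-Glo luminescence after 48 hours' treatment.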
HT1080 IDH1KD tx: kills HT-1080 cells with IDH1 knockdown | HT-1080 IDH1 knockdown viability, ATP luminescence, 48 h | Potency, µM (top dose mostly 46.1 µM), usual class: cytotoxic | hit rate 2% among 360,000 | AID 686971
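Knockdown cells (IDH1KD HT-1080) received compounds 2 h after plating at 750 cells/well and were kept 48 h at 37 °C in 5% FBS RPMI. A CellTiter-Glo luminescence read gave % activity for curve fitting.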
DT40 TDP1 no CPT: qHTS for Inhibitors of human tyrosyl-DNA phosphodiesterase 1 (TDP1): qHTS in cells in absence of CPT. DT40 Tdp1-/- hTDP1 cells, no CPT, ATP luminescence, 48 h. Potency, µM (titrated, usually from 46.2 µM), hits mostly inhibitors. hit rate 15% among 420,000. AID 686978, 2013; further: nearly all actives have a fitted effect of over 55% in size
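Chicken DT40 Tdp1-/- cells stably complemented with human TDP1 were seeded at 400 cells/well with DMSO in place of 20 nM camptothecin. After compound pinning, cells grew at least 48 hr at 37 °C; viability read by CellTiter-Glo luminescence.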
IL-1B inflam inh: blocks inflammasome-driven IL-1 beta release. THP-1 LPS/ATP IL-1B secretion, AlphaLISA, 16 h; active compounds read low. activity change, % at 57.5 µM. hit rate 4.7% among 360,000. AID 743279; in the data active means activity change below about -50%; inconclusive means mostly about -30% to -49%
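Secreted IL-1B measured by AlphaLISA bead assay after 16 h compound exposure of THP-1 cells; compounds (final up to 57.5 uM) added 1 h before LPS (250 ng/mL) and ATP (1.25 mM) stimulation; lower signal means less secretion.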
TDP1 cell CPT: DT40-hTDP1 cell growth loss with CPT | chicken DT40 Tdp1-/-;hTDP1 cells + 20 nM CPT, ATP luminescence, 48 h | Potency, µM (highest dose often 46.2 µM), actives largely listed as inhibitors | hit rate 12% among 420,000; further: nearly all actives have a fitted effect of over 55% in size
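Cell growth measured by CellTiter-Glo luminescence after a minimum 48 h, 37 C compound exposure with 20 nM CPT in Tdp1-knockout DT40 cells stably expressing hTDP1, seeded 400/well; qHTS titration format.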
Hits are given with their value; . = inactive; ? = inconclusive; / = not tested or not shown; [ ] = remark or other dose. Unless noted, the call rests on the fitted dose curve; in most records, active means well fitted curve in the direction sought with a large enough effect; inconclusive means small, poorly fitted or top-dose-only effect, or another doubt; inactive means no such curve, though single readings can be large; an effect the other way counts as inactive or inconclusive.

SMILES	HT1080-NT tox	HT1080 IDH1KD tx	DT40 TDP1 no CPT	IL-1B inflam inh	TDP1 cell CPT
CC=C1C2C=C(C)CC1(N)c1ccc(=O)[nH]c1C2 (stereo not given)	/	/	.	/	.
CCOC(=O)Cc1c(C)nc2c(-c3ccccc3)c(-c3ccccc3)[nH]n2c1=O	?	?	16µM	.	?
OCCCNc1nc(-c2ccc(Cl)cc2)nnc1-c1ccc(Br)cc1	?	?	20.6µM	-78.4	23.1µM
CCOC(=O)N1CCN(C(=O)Cc2ccccc2OC)CC1	.	.	.	.	.
C=CCn1c(SCC(=O)c2ccc(Br)cc2)nnc1C(CC(C)C)NC(=O)c1cccs1 (stereo not given)	.	.	?	.	?
Cc1cc(N2CCCCC2)nc2ccc(NC(=O)/C=C/c3ccccc3OC(C)C)cc12	/	/	10µM	/	7.3µM
COc1ccc(C(=O)Nc2nnc(SCc3cc(=O)n4cc(Cl)ccc4n3)s2)cc1	/	/	.	/	.
O=C1/C(=C/c2cccc(O)c2)SC(=S)N1CC1CCCO1 (stereo not given)	.	.	?	?	?
COc1cc(OC)cc(C(=O)NNC(=O)C2CCCC2)c1	.	.	.	.	.
CCC(=O)Nc1nc2cc(OC)ccc2s1	.	.	18µM	.	?
CCOC(=O)c1c(NC(=O)C(C)Sc2cn(CCNC(=O)c3ccccc3OC)c3ccccc23)sc2c1CCC2 (stereo not given)	/	/	5.2µM	/	18µM
CC1=C(C(=O)OC2CCCCC2)C(c2ccc(C)o2)C2=C(CC(C)(C)CC2=O)N1 (stereo not given)	.	.	?	.	18µM
C[C@H]1CN([C@@H](C)CO)C(=O)c2cccc(NC(=O)C3CC3)c2O[C@H]1CN(C)S(=O)(=O)c1ccccc1	.	.	.	.	.
Cc1ccc(NC(=O)CSc2ncn[nH]2)cc1C	/	/	.	/	.
CC(=O)n1cc([C@H]2C=C(C(=O)N3CCN(Cc4ccccc4)CC3)O[C@@H](OCCCCO)C2)c2ccccc21	.	.	?	.	?
CCC(CC)C(=O)N1c2ccc(F)cc2CCC1C (stereo not given)	.	.	?	.	.
CC1CCCCC1NC(=S)Nc1ccc(SC(F)F)cc1 (stereo not given)	?	?	?	-80	?
Cc1ccc(C(=O)O)cc1NC(=O)c1nsc2ccccc12	/	/	.	/	.
COc1ccccc1N1CCN(C(CNS(C)(=O)=O)c2cccnc2)CC1 (stereo not given)	.	.	.	.	.
CCN(CC)C(=O)[C@H]1C[C@H](CC(=O)NCc2cccc(C(F)(F)F)c2)C(=O)N2CCc3c([nH]c4cc(-c5ccco5)ccc34)[C@]12C	?	?	?	-58	?
Cn1c(=O)c2ccccc2n(CC(=O)N2CCCc3ccccc32)c1=O	.	.	?	.	.
CCOC(=O)C1C(C)=C(Nc2ccc(OC)cc2)C(=O)N1c1ccc(OC)cc1 (stereo not given)	.	.	.	.	.
O=S(=O)(NCCc1ccccc1)c1cccs1	.	.	.	.	.
Fc1ccc(-c2nc(-c3c[nH]c4ccccc34)cs2)cc1	/	/	.	/	.
Cc1coc2cc3oc(=O)c(CC(=O)NCc4ccc(F)cc4)c(C)c3cc12	/	/	5.8µM	/	6.51µM
SMILES	HT1080-NT tox	HT1080 IDH1KD tx	DT40 TDP1 no CPT	IL-1B inflam inh	TDP1 cell CPT
Cc1ccc(SCC(=O)Nc2ccc3oc(-c4cccc(Cl)c4)nc3c2)cc1	/	/	20.6µM	/	?
O=[N+]([O-])c1ccccc1Nc1ccccc1[N+](=O)[O-]	.	.	.	.	.
CC(C)CNC(=O)CN1c2cccc3cccc(c23)S1(=O)=O	?	.	.	.	.
Cc1ccc(C)c(Nc2cc(C(=O)NCc3cccnc3)c3ccccc3n2)c1	.	.	?	-73	?
CCOc1cc(N2CCOCC2)c(OCC)cc1NC(=O)C(NC(=O)c1ccco1)C(C)C (stereo not given)	.	.	12µM	.	.
Cc1c(C(=O)NCC2COCCO2)cnn1-c1nccc(-c2cccs2)n1 (stereo not given)	/	/	.	/	.

From PubChem
